# Laboratory results as given in PubChem BioAssay (NCATS).
# Records with an inconclusive call do not appear. Where a call stands in place of a potency, no number is given. Active and inactive are the calls of the source. Calls follow the shape of the dose curve; as a rule, active = well fitted curve in the direction sought with a large enough effect; inconclusive = small, poorly fitted or top-dose-only effect, or another doubt; inactive = no such curve, though single readings can be large; an effect the other way counts as inactive or inconclusive.
# Assay: NS1 protein of Zika virus - qHTS assay to identify small molecule inhibitors in human HEK 293 cells (AID 1347053); also: nearly all actives have a fitted effect of over 55% in size
# Settings: HEK293 ZIKV MR766 infection, NS1 TR-FRET, 24 h; series mostly up to 46.1 µM
# How it was run: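 Readout was TR-FRET using paired anti-NS1 antibodies after 24 h infection of HEK 293 cells with ZIKV MR766 (MOI = 0.5). Compound preceded virus by 1 h; reduced signal reflects lower NS1 expression.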
# Potency is read from the fitted curve at half-maximal effect.
row,Compound,Potency
1,CC=C(C)C(=O)O[C@H]1C(C)=C[C@]23C(=O)[C@@H](C=C(CO)[C@@H](O)[C@]12O)[C@H]1[C@@H](C[C@H]3C)C1(C)C,11.8 µM (active)
2,COc1ccc(-c2cc(=O)c3c(O)cc(O)cc3o2)cc1O,inactive
3,C[C@@H]1CCN(C(=O)CC#N)C[C@H]1N(C)c1ncnc2[nH]ccc12,inactive
4,C[C@]12CCC3c4ccc(O)cc4CCC3C1CCC2=O (some centres not stated),inactive
5,COc1cccc([C@@H](C)NCCCc2ccccc2Cl)c1,inactive
6,CC1(C)Cc2c(sc(NC(=S)NC(=O)c3ccccc3)c2C(=O)O)CO1,inactive
7,CC[C@@]1(O)C[C@H](O[C@H]2C[C@H](N(C)C)[C@H](O[C@H]3C[C@H](O)[C@H](O[C@H]4CCC(=O)[C@H](C)O4)[C@H](C)O3)[C@H](C)O2)c2c(cc3c(c2O)C(=O)c2c(O)cccc2C3=O)[C@@H]1C(=O)OC,inactive
8,CCn1c(C(=O)N(C2CC2)C2CC2)cc2c3c(ncn3C)c(Nc3cc(C)n(C)n3)nc21,inactive
9,OC[C@H]1O[C@@H](n2cnc3c2NC=NC[C@@H]3O)C[C@H]1O,inactive
10,O=C1NC(=O)C(=Cc2ccc(-c3ccc(F)cc3)o2)S1,inactive
11,COC[C@@H](c1ccc(C(F)(F)F)cc1)N1CCN(C2(C)CCN(C(=O)c3c(C)ncnc3C)CC2)C[C@H]1C,inactive
12,CCOc1ccc(Nc2nc(-c3c(C)nc4ccccn34)cs2)cc1,inactive
13,O=C1c2c(O)cc(O)cc2O[C@H](c2cc(O)c(O)c(O)c2)[C@H]1O,inactive
14,COc1ccc(C2Sc3ccccc3N(CCN(C)C)C(=O)C2OC(C)=O)cc1 (configuration not stated),inactive
15,Oc1ccc(C2CCN(c3ccnc4ccccc34)CC2)cc1O,inactive
16,CO[C@@H](C(=O)N1Cc2[nH]nc(NC(=O)c3ccc(N4CCN(C)CC4)cc3)c2C1)c1ccccc1,inactive
17,Oc1ccc(C2=Cc3ccc(O)cc3OC2)cc1,10.5 µM (active)
18,Cc1ccc(/C=N/NC(=O)c2ccccc2Oc2ccccc2)o1,inactive

row,Compound,Potency
1,COCCOC(=O)C1=C(C)NC2=C(C(=O)CC(c3ccccc3OC)C2)C1c1cccc(O)c1 (configuration not stated),inactive
2,C=C1C(=O)OC2C=C(C)CCC=C(C)CCC12 (configuration not stated),inactive
3,CN(C)C1CCN(C(=O)c2ccc(NC(=O)Nc3nc(N4CCOCC4)nc(N4CCOCC4)n3)cc2)CC1,0.418 µM (active)
4,Cc1ccc(C(C)(O)c2nc3ccccc3s2)c(C)c1 (configuration not stated),inactive
5,NC(=O)c1ccc2nc(-c3ccc(Oc4ccc(Cl)cc4)cc3)[nH]c2c1,inactive
6,O=c1c(O)c(-c2ccc(O)cc2)oc2cc(O)cc(O)c12,inactive
7,CC(=O)N(C)C1(c2ccccc2)CCN(CCC[C@]2(c3ccc(Cl)c(Cl)c3)CCCN(C(=O)c3ccccc3)C2)CC1,26.4 µM (active)
8,CC(C)(C)c1cc(C(=O)O)c(NC(=O)Nc2ccc3[nH]ncc3c2)s1,inactive
9,O=C(Nc1cc(Cl)cc2c1[nH]c1cnccc12)c1cccnc1,inactive
10,CC(C(=O)O)c1ccc(-c2ccccc2)c(F)c1 (configuration not stated),inactive
11,O=C(O)c1c(Cl)c(Cl)c(Cl)c(Cl)c1-c1c2cc(I)c(=O)c(I)c-2oc2c(I)c(O)c(I)cc12,inactive
12,C[C@H](NC(=O)C(=O)Nc1ccccc1C(C)(C)C)C(=O)N[C@@H](CC(=O)O)C(=O)COc1c(F)c(F)cc(F)c1F,inactive
13,COc1ccc(-c2oc3c(CC=C(C)C)c(OC4O[C@H](CO)[C@@H](O)[C@H](O)[C@@H]4O)cc(O)c3c(=O)c2OC2O[C@@H](C)[C@H](O)[C@@H](O)[C@@H]2O)cc1 (some centres not stated),18.7 µM (active)
14,CC(C)C(=O)Nc1ncc(-c2cc(C(F)F)nn2-c2c(Cl)cccc2Cl)s1,13.2 µM (active)
15,CNC1CCC(N(Cc2cccc(-c3ccncc3)c2)C(=O)c2sc3c(F)ccc(F)c3c2Cl)CC1 (configuration not stated),10.5 µM (active)
16,CC(C)n1cnc2c(NCCCCCCNC(=O)OC(C)(C)C)nc(NCCO)nc21,inactive
17,Cc1ccn(-c2ccc(-c3ncco3)cc2)c(=O)c1-c1ccc2nc(N)ncc2c1,inactive
18,CCOC1OC(=O)C[C@H]1NC(=O)[C@@H]1CCCN1C(=O)[C@@H](NC(=O)c1ccc(N)c(Cl)c1)C(C)(C)C (some centres not stated),inactive

# Assay: qHTS of pediatric cancer cell lines to identify multiple opportunities for drug repurposing: Primary screen for TC32 cells (AID 1347089); also: nearly all actives have a fitted effect of over 60% in size
# Settings: TC32 Ewing sarcoma viability, CellTiter-Glo luminescence, 48 h; series mostly up to 45.8 µM
# How it was run: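 Luminescent ATP read-out (CellTiter-Glo) of metabolically active TC32 cells after 48 h exposure. Concentration-response curves came from 11-point (MIPE, 0.78 nM–46 µM) or 8-point (NPC, 0.59 nM–46 µM) primary titrations; follow-up used 11 points.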
row,Compound,Potency
1,CC=C(C)C(=O)O[C@H]1C(C)=C[C@]23C(=O)[C@@H](C=C(CO)[C@@H](O)[C@]12O)[C@H]1[C@@H](C[C@H]3C)C1(C)C,inactive
2,C[C@@H]1CCN(C(=O)CC#N)C[C@H]1N(C)c1ncnc2[nH]ccc12,inactive
3,COc1cccc([C@@H](C)NCCCc2ccccc2Cl)c1,inactive
4,CC1(C)Cc2c(sc(NC(=S)NC(=O)c3ccccc3)c2C(=O)O)CO1,inactive
5,CCn1c(C(=O)N(C2CC2)C2CC2)cc2c3c(ncn3C)c(Nc3cc(C)n(C)n3)nc21,inactive
6,OC[C@H]1O[C@@H](n2cnc3c2NC=NC[C@@H]3O)C[C@H]1O,inactive
7,O=C1NC(=O)C(=Cc2ccc(-c3ccc(F)cc3)o2)S1,inactive
8,CCOc1ccc(Nc2nc(-c3c(C)nc4ccccn34)cs2)cc1,0.165 µM (active)
9,O=C1c2c(O)cc(O)cc2O[C@H](c2cc(O)c(O)c(O)c2)[C@H]1O,inactive
10,COc1ccc(C2Sc3ccccc3N(CCN(C)C)C(=O)C2OC(C)=O)cc1 (configuration not stated),inactive
11,Oc1ccc(C2CCN(c3ccnc4ccccc34)CC2)cc1O,inactive
12,Cc1ccc(/C=N/NC(=O)c2ccccc2Oc2ccccc2)o1,inactive
13,C=C1C(=O)OC2C=C(C)CCC=C(C)CCC12 (configuration not stated),inactive
14,CN(C)C1CCN(C(=O)c2ccc(NC(=O)Nc3nc(N4CCOCC4)nc(N4CCOCC4)n3)cc2)CC1,0.0658 µM (active)
15,Cc1ccc(C(C)(O)c2nc3ccccc3s2)c(C)c1 (configuration not stated),inactive
16,CC(C)(C)c1cc(C(=O)O)c(NC(=O)Nc2ccc3[nH]ncc3c2)s1,inactive
17,O=C(Nc1cc(Cl)cc2c1[nH]c1cnccc12)c1cccnc1,inactive
18,CC(C(=O)O)c1ccc(-c2ccccc2)c(F)c1 (configuration not stated),inactive
19,COc1ccc(-c2oc3c(CC=C(C)C)c(OC4O[C@H](CO)[C@@H](O)[C@H](O)[C@@H]4O)cc(O)c3c(=O)c2OC2O[C@@H](C)[C@H](O)[C@@H](O)[C@@H]2O)cc1 (some centres not stated),inactive
20,CC(C)C(=O)Nc1ncc(-c2cc(C(F)F)nn2-c2c(Cl)cccc2Cl)s1,inactive
21,CNC1CCC(N(Cc2cccc(-c3ccncc3)c2)C(=O)c2sc3c(F)ccc(F)c3c2Cl)CC1 (configuration not stated),inactive
